# Hit rate of the full screen: of about 140,000 compounds, about 1,700 (1.2%) were called active. This is one part of a sample in which actives are shown more often than they occur. A number with no mark means an inactive call.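 How the source made its calls: active means viability at or below a set limit, 4 SD under the median of all tested compounds (cut at about 3.7% in these data); inactive means the rest.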
# Assay: growth suppression of PTEN-null HCT116, primary screen, cell-based, CellTiter-Glo (AID 827);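 further: PTEN knockout HCT116 line with beta catenin targeted HCT116 as companion control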
# Settings: 60 h, at 10 µM, hits give low values
row,SMILES,viability
1,NC(N)=N/N=C/c1ccc(OCc2ccc(Cl)cc2Cl)cc1,1.56% (active)
2,COc1cc(/C=C2\SC(=S)N(Nc3ncc(C(F)(F)F)cc3Cl)C2=O)cc(OC)c1OC,88.8%
3,CSCC[C@H](NC(=O)OC(C)(C)C)C(=O)N/N=C/c1cc2ccc(C)cc2nc1Cl,1.55% (active)
4,COc1ccc(/C=C(/NC(=O)c2ccc(C)cc2)c2nc3ccccc3[nH]2)cc1OC,99.4%
5,CCN(CC)c1ccc(S(=O)(=O)N2CCOCC2)cc1NC(=O)CSc1cccc[n+]1[O-],93.9%
6,Cc1cccc(C)c1Nc1nnc(SCC(=O)Nc2sccc2C#N)s1,92.1%
7,Cc1ccc(/C=N\n2c(-c3ccccc3)n[nH]c2=S)s1,109%
8,COc1ccc2nc(NC(=O)[C@@H]3CCCN3C(=O)c3cccs3)sc2c1,85.2%
9,c1ccc2cc3c(NCCN4CCOCC4)ccnc3cc2c1,3.31% (active)
10,O=C(/C=C/c1ccc(Cl)cc1Cl)c1cccnc1,0.59% (active)
11,CCCOc1ccc(C(=O)C(CCC(CNCC)C(=O)c2ccc(OCCC)cc2)CNCC)cc1 (stereo not drawn),0.64% (active)
12,COc1ccc(C(CCN(Cc2ccc(OC)c(OC)c2)C(=O)CCl)c2ccccc2)cc1 (stereo not drawn),1.54% (active)
13,CC(=O)c1ccc(NC(=S)NC(=O)CC(C)C)cc1,98.8%
14,Cc1[nH]c(=O)c(C(=O)/C=C/c2ccccc2)c2c1CCCC2,1.81% (active)
15,Cc1cc2oc(C(=O)Nc3c(C)n(C)n(-c4ccccc4)c3=O)c(C)c2cc1Cl,85%
16,CCn1nc(C)c(/C=N/NC(=O)Cc2ccc(Cl)cc2)c1C,91.7%
17,CC1CCN(c2ccc(C(=O)NCc3ccc4c(c3)OCO4)cc2[N+](=O)[O-])CC1,85.2%
18,Cn1cc(C(=O)NCc2ccccc2F)cn1,102%
19,OC(CNCC1CCCO1)Cn1c2ccc(Br)cc2c2cc(Br)ccc21 (stereo not drawn),1.31% (active)
20,C=CCNC(=O)c1ccccc1NC(=O)c1ccc(Cl)c(S(=O)(=O)Nc2cccc(C)c2C)c1,55.4%
21,O=C(CCCN1C(=O)/C(=C/c2ccco2)SC1=S)Nc1ccccc1,24%
22,CCc1ccc(-c2nn(-c3ccccc3)cc2CSC(=N)N)cc1,1.62% (active)
23,Cc1cccc2cc(CN(Cc3cccs3)C(=S)NCc3ccco3)c(=O)[nH]c12,72.6%
24,CCOc1cc(N2CCOCC2)c(OCC)cc1NC(=O)COC(=O)[C@H](Cc1c[nH]c2ccccc12)NC(C)=O,93.5%

row,SMILES,viability
1,CNC(=S)N/N=C/c1cn(Cc2ccc(C)cc2)c2ccccc12,49.9%
2,O=C(Nc1ccccc1F)c1ccccc1-c1ccccc1,87%
3,O=C(Cn1c(-c2ccccn2)nc2ccccc21)NCCN1CCOCC1,102%
4,CC1=CC(C)(C)Nc2ccc(OC(=O)C(Cc3ccccc3)N3C(=O)C4CCCCC4C3=O)cc21 (stereo not drawn),45.7%
5,Cc1ccc(-n2nc(C)c(/C=N/NC(=O)c3cccs3)c2Cl)cc1,55.5%
6,Cc1cc(F)ccc1S(=O)(=O)N1CCCOC1CNC(=O)C(=O)NCCC1=CCCCC1 (stereo not drawn),93.5%
7,CCOC(=O)c1c(C)[nH]c2c1-c1ccccc1C(=O)C2=O,1.66% (active)
8,Cc1cc(C)cc(NC(=S)NCc2ccc(F)cc2)c1,78.2%
9,Cc1cccc(N2CCN(C(=O)c3cnn4c(C(F)F)cc(-c5ccccc5)nc34)CC2)c1C,3.53% (active)
10,CN(C)S(=O)(=O)c1cc(NC(=O)CN2C(=O)NC3(CCCc4ccccc43)C2=O)ccc1Cl (stereo not drawn),59.3%
11,Cc1ccc(-n2c(SCC(=O)N/N=C/C=C/c3ccccc3[N+](=O)[O-])nc3ccccc3c2=O)cc1,85.4%
12,CN(C)CCNC(=O)Cc1ccc([N+](=O)[O-])cc1,98.8%
13,COc1ccccc1OCC(=O)OCn1c(SC)nnc(C)c1=O,98.3%
14,Cn1cc([N+](=O)[O-])c(C(=O)Nc2ccc3c(c2)OCCO3)n1,3.52% (active)
15,O=C(Nc1ccccc1)c1cc2ccccc2[nH]1,66.4%
16,CCCN=C1NC(=O)C(CC(=O)NCCc2ccc(OC)c(OC)c2)S1 (stereo not drawn),96.5%
17,CCOC(=O)c1cccnc1NC(=O)c1ccncc1,101%
18,CC1(C)C2CC=C(/C=N/NC(=O)c3ccc(Cl)cc3)C1C2 (stereo not drawn),90.5%
19,Cc1cc(OCCCC(=O)NCCN2C(=O)S/C(=C\c3cccnc3)C2=O)ccc1Cl,78.4%
20,CC(C)Nc1nnc(SCC(=O)c2c[nH]c3ccccc23)s1,87.3%
21,O=C(CCCN1C(=O)c2cccc3cccc(c23)C1=O)N1CCN(Cc2ccc3c(c2)OCO3)CC1,89.4%
22,CCOC(=O)c1ccc(N/C(=N/S(=O)(=O)c2ccccc2)c2ccccc2)cc1,102%
23,CCCCCNC(=O)c1cccnc1SCC(=O)Nc1ccccc1OC,91.1%
24,CCCCCC(=O)NC(=S)NNC(=O)c1ccc([N+](=O)[O-])cc1,37.4%

row,SMILES,viability
1,O=C(O)c1ccccc1-c1ccccc1C(=O)Nc1cccc2ccccc12,96%
2,Cc1[nH]n(-c2ccccc2)c(=O)c1/C=N/NC(=O)c1ccoc1C,3.19% (active)
3,CCCc1cc(-c2nc(-c3ccc(C)cc3)cs2)ccn1,26.2%
4,N#CCSc1nc2ccccc2c(=O)n1-c1ccccc1,90.5%
5,COc1cccc(N(C(=O)C2COc3ccccc3O2)C(C(=O)NC2CCCCC2)c2ccc(O)cc2)c1 (stereo not drawn),56.8%
6,CCCNC(=O)NC(=O)COC(=O)CC(NC(N)=O)c1ccc(Cl)cc1 (stereo not drawn),103%
7,COc1ccc2nc(Nc3nc4cc5c(cc4s3)OCCO5)sc2c1,94.9%
8,COc1ccc(S(=O)(=O)Nc2ccc(O)c(Sc3nc4ccccc4s3)c2)cc1,78.8%
9,CCCc1nc2c([nH]1)C(c1cccnc1)C(C#N)=C(N)O2 (stereo not drawn),98.7%
10,COc1ccc(C(=O)O/N=C(\N)Cc2ccc(Cl)cc2Cl)cc1OC,69.4%
11,O=C(CN1C(=O)NC2(CCCCCC2)C1=O)NCc1cccs1,102%
12,CCCCOc1ccc(C(=O)NN2CCN(C)CC2)cc1,102%
13,CN1CCN(CCCNC(=O)c2cc3c(=O)oc4ccccc4c3s2)CC1,109%
14,Cc1ccc(OCc2nnc(SC3CCc4ccccc4C3=O)n2C)cc1 (stereo not drawn),85.3%
15,COC(=O)NNC(=O)C1CCC(C)CC1 (stereo not drawn),97%
16,Cc1cc(-c2n[nH]c(=S)n2/N=C/C(Br)=C/c2ccccc2)n[nH]1,1.39% (active)
17,O=C(NCc1ccc(Cl)c(Cl)c1)c1cccnc1,100%
18,CCCCCCc1cc2cc(-c3nnc(-c4ccccc4)o3)c(=O)oc2cc1O,1.84% (active)
19,O=c1[nH]n(-c2cccc(Cl)c2)c2ncccc12,95.2%
20,Nc1nnc(SCC(=O)Nc2ccc3nc(SCC(=O)Nc4ccccc4)sc3c2)s1,72.2%
21,Cc1noc(COc2ccccc2OCC(O)CNC(C)(C)C)n1 (stereo not drawn),98.8%
22,Clc1cccc(CN2COc3c(cc(Cl)c4cccnc34)C2)c1,3.76% (active)
23,Cc1cccc(OCC(=O)NC(=S)Nc2ccccc2N2CCOCC2)c1,99.9%
24,O=C(c1cncc(Br)c1)N1CCN(c2ccc([N+](=O)[O-])cc2)CC1,83.7%

row,SMILES,viability
1,CCn1cc(/C=C2/SC(=S)NC2=O)c(C)n1,103%
2,COc1ccccc1N1N=C(c2cccs2)CC1c1ccccc1 (stereo not drawn),65%
3,COC(=O)CN1C(C)=Nc2ccc(Br)cc2C1c1ccccc1 (stereo not drawn),0.62% (active)
4,CCCCCC(=O)Nc1ccc(C(=O)N/N=C/c2ccc([N+](=O)[O-])cc2)cc1,1.62% (active)
5,C=CCc1cccc2cc(C(=O)OCC)c(=O)oc12,104%
6,CN1CCN(CC(=O)Nc2sc3c(c2C#N)CCC(C(C)(C)C)C3)CC1 (stereo not drawn),3.39% (active)
7,Oc1ccc(Cl)cc1/C=N/c1nc2ccccc2[nH]1,93.9%
8,CCC(=O)Nc1ccc(C(=O)Nc2ccc3c(c2)C(=O)N(CC2CCCO2)C3=O)cc1 (stereo not drawn),107%
9,O=C1CCCCC(=O)c2ccccc2N1,97.7%
10,O=C(COc1ccc(/C=N/NC(=O)c2ccc(O)cc2)cc1)Nc1ccc([N+](=O)[O-])cc1,60.2%
11,CCCCC(C(=O)OCC(=O)c1ccc(OC)cc1)N1C(=O)c2ccccc2C1=O (stereo not drawn),97.5%
12,Cc1nc2ccccc2cc1O,103%
13,O=C(Nc1ccc2c(c1)OCCO2)c1ccncc1,94.3%
14,N=c1n(CCc2ccccc2)c2ccccc2n1Cc1ccccc1F,1.8% (active)
15,Cc1c(C(=O)NCCCc2ccccc2)cccc1[N+](=O)[O-],44.8%
16,COc1ccc(CCC(=O)OCC(=O)Nc2ccc(C)c(S(=O)(=O)N(C)C)c2)cc1,96.3%
17,CCOCCCNC(=O)C(=O)NCCCOCC,102%
18,CCOc1ccc(S(=O)(=O)N(CC(=O)NCC(F)(F)F)Cc2ccco2)cc1,99.2%
19,CN(Cc1ccccc1)Cc1ccccc1F,101%
20,Cc1nc(-c2ccccc2)sc1C(=O)/C=C/c1ccccc1,6.16%
21,Cc1nc(CC(=O)NNS(=O)(=O)c2ccc(F)c(Cl)c2)cs1,95.8%

# Reference: PubChem BioAssay AID827 (SRMLSC, 2007)
